This is one part of a sample in which hits are shown more often than they occur.
CD40 NFkB inh – inhibitors of CD40-induced NF-kB signaling, primary screen, BL2 cells, luciferase reporter, single point; CD40L-induced, 4 h; inhibition, % at 10 µM; actives 0.94% (n = 83,000); AID 1053188, 2014;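 active = mean inhibition of at least 50% with a set share of replicates also reaching that level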;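 also: 0% = neutral control wells and 100% = IKK inhibitor VII at 50 µM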
* marks the source's active call; other numbers are inactive results; [ ] = another dose, or the depositor's remark.

SMILES | CD40 NFkB inh
N#C[C@H]1[C@@H](c2ccc(C#Cc3cccc(F)c3)cc2)[C@H](CO)N1C(=O)C1CC1 | -1
S=C(N/N=C1\CCc2ccccc21)NC1CCCCC1 | 62*
CC1=C(SCCO)C(=O)c2ccccc2C1=O | 91*[25 µM]
C#C[C@]1(O)CC[C@H]2[C@@H]3CCc4cc(OC5CCCC5)ccc4[C@H]3CC[C@@]21C | 52*
COc1ccc(S(=O)(=O)Nc2ccc3c(c2)C(=O)N([C@@H](C)CO)C[C@H](C)[C@@H](CN(C)Cc2ccc(C(F)(F)F)cc2)OCCCC[C@H](C)O3)cc1 | 15[25 µM]
N#Cc1cccc(-c2ccc([C@@H]3[C@H]4CN(C(=O)Nc5cccc(F)c5)CCCCN4[C@H]3CO)cc2)c1 | 18[25 µM]
CO[C@@H]1CN(C)C(=O)c2ccc(NC(=O)C3CCOCC3)cc2OC[C@@H](C)N(CC2CC2)C[C@H]1C | -6
O=C(CC(=O)Nc1ccccn1)Nc1ccccn1 | 8
O=C(N[C@H]1CC[C@H](CCn2cc(C3CCCC3)nn2)O[C@@H]1CO)c1cccnc1 | -3
c1ccc2sc(N3CCOCC3)nc2c1 | -29
CN(C)C(=O)[C@@H]1[C@@H](CO)[C@@H]2Cn3c(ccc(-c4ccccc4)c3=O)[C@@H]2N1C(=O)c1ccccn1 | 3[25 µM]
CC=Cc1ccc2n(c1=O)C[C@@H]1N[C@H]2[C@H](C(=O)NC2CCCCC2)[C@H]1CO (mixture of isomers) | -2
CC12C=CC(=O)C=C1CCC1C3CCC(O)(C(=O)CO)C3(C)CC(O)C12F (stereo not given) | 28
O=C(Nc1ccccc1F)N1C[C@@H]2[C@H](c3ccccc31)[C@H](CO)N2C(=O)C1CCCC1 | -39
COc1ccc(-c2ccc3c(c2)[C@H]2[C@H](CCN2C(=O)C2CCOCC2)[C@@H](CO)N3C)cc1 | -5[25 µM]
COc1ccc(C(=O)N2C[C@@H]3[C@H](c4ccccc42)[C@@H](CO)N3C(=O)NC(C)C)cc1 | 2[25 µM]
COc1ccc(C[C@H]2CCn3nncc3COC[C@H](CC(C)C)NC2=O)cc1 | -5[25 µM]
CO[C@@H](CN(C)S(=O)(=O)c1ccc(C)cc1)[C@H](C)CN(C(=O)Nc1ccccc1F)[C@@H](C)CO | -31[25 µM]
CC(=O)N(C)C[C@@H]1Oc2c(cccc2N(C)C)C(=O)N(C)C[C@@H]1C | 8
O=C1C[C@H](c2ccccc2)C(=O)N[C@@H](c2ccccc2)C/C=C\C[C@@H](c2ccccc2)N1 | 60*[25 µM]
CN(C)C(=O)c1cccc(-c2ccc([C@@H]3[C@H](CO)N4C(=O)CN(C(=O)C5CCCC5)C[C@@H]34)cc2)c1 | 9
CSc1ncc(Cl)c(C(=O)Nc2nnc(SC)s2)n1 | -2
O=C(c1cccc(F)c1)N1C[C@H]2[C@@H](c3ccccc31)[C@H](CO)N2C(=O)C1CCOCC1 | 4[25 µM]
O=C(/C=C/c1ccccc1)CCN1CCOCC1 | -7
CC(C)NC(=O)N(C)C[C@H]1Oc2ccc(NS(C)(=O)=O)cc2C(=O)N(C)C[C@H]1C | 5
SMILES | CD40 NFkB inh
Cc1ccc(S(=O)(=O)N2[C@@H]3CNC[C@H]2C3c2ccc(-c3ccccc3C)cc2)cc1 (stereo not given in full) | 0
Cc1cc(C(=O)COC(=O)c2ccc(O)cc2)c(C)n1CC1CCCO1 (stereo not given) | 24
Cn1cnc(CCNC(=O)C[C@@H]2CC[C@@H]3[C@H](COC[C@@H](O)CN3C(=O)Nc3ccc(C(F)(F)F)cc3)O2)c1 | 52*[25 µM]
O=C(/C=C/c1ccccc1)COC(=O)c1ccccc1 | -17
C[C@@H]1CCCCO[C@@H](CN(C)S(=O)(=O)c2ccccc2)[C@@H](C)CN([C@@H](C)CO)C(=O)c2cc(NS(=O)(=O)c3ccc(Cl)cc3)ccc2O1 | -3
CC1CN(Cc2ccccc2)C(=O)N(c2ccccc2)C1=O (stereo not given) | -3
N#C[C@@H]1[C@H](c2ccc(C#CC3CCCCC3)cc2)[C@H](CO)N1C(=O)Nc1ccc(F)cc1 | 84*[25 µM]
C=C1C(=O)OC2CC1C(O)CC(C)=CCCC(C)=CC(O)CC2C (stereo not given) | 87*
COc1cccc(S(=O)(=O)N[C@@H]2CC[C@@H](CC(=O)NC3Cc4ccccc4C3)O[C@H]2CO)c1 | 2[25 µM]
CN(C)C(=O)[C@@H]1[C@@H](CO)[C@@H]2Cn3c(ccc(-c4ccncc4)c3=O)[C@@H]2N1Cc1ccccc1F | 1[25 µM]
O=C(CN1CCC(C(=O)c2ccc3c(c2)OCCO3)CC1)NC1CCCC1 | 16
CN(C)C(=O)[C@@H]1[C@@H](CO)[C@@H]2Cn3c(ccc(-c4cncnc4)c3=O)[C@H]1N2C(=O)NC1CCCC1 | -3[25 µM]
Clc1nc(CN2CCCCC2)nc2sc3c(c12)CCCC3 | 55*
CC(=O)N1[C@H](CO)[C@H](c2ccccc2)[C@H]1CNC(=O)c1ccncc1 | -3[25 µM]
N#C[C@H]1[C@@H](c2ccc(C#Cc3ccccc3F)cc2)[C@H](CO)N1C(=O)C1CC1 | 30[25 µM]
COc1ccc2c3c([nH]c2c1)[C@H](CO)N(C(=O)Nc1ccc(F)cc1)CC31CCN(C(=O)Nc2ccc3c(c2)OCO3)CC1 | 2[25 µM]
N#C[C@H]1[C@@H](c2ccc(C#CC3CCCCC3)cc2)[C@H](CO)N1C(=O)Cc1ccccn1 | 0
O=C(Nc1ccc2c(c1)OCO2)N[C@@H]1CC[C@@H](CCNC(=O)C2CCCC2)O[C@@H]1CO | -7
Cc1ccc(NC(=O)c2ccc3c(c2)NC(=O)CS3)nc1 | -23
C[C@H](O)C#Cc1cnc2c(c1)C(=O)N([C@H](C)CO)C[C@@H](C)[C@H](CN(C)Cc1cccc(C(=O)O)c1)O2 | -12[25 µM]
COc1ccc(-c2ccc3c(c2)[C@H]2[C@H](CCN2C(=O)C2CC2)[C@@H](CO)N3C)cc1 | 53*
COC(=O)c1ccc(CSc2cc(C)c3ccccc3n2)o1 | 66*
COc1ccccc1C(=O)Nc1ccc2c(c1)C(=O)N(C)[C@H]1CC[C@H](CC(=O)Nc3cccc(C(C)C)c3)O[C@@H]1CO2 | 57*[25 µM]
CC(=O)Nc1ccc2c(c1)-c1ccc(F)cc1C2 | -6
C[C@H](CO)N1C[C@H](C)[C@@H](CN(C)Cc2ccc(Oc3ccccc3)cc2)Oc2c(NC(=O)CCC(F)(F)F)cccc2C1=O | 70*[25 µM]
CN1CCN(C(=O)C[C@H]2CC[C@H]3[C@@H](COC[C@H](O)CN3C(=O)Nc3ccc4c(c3)OCO4)O2)CC1 | -39[25 µM]
CCS(=O)(=O)Nc1ccc2c(c1)C(=O)N(C)[C@@H]1CC[C@H](CC(=O)NCc3ccccc3F)O[C@@H]1CO2 | 6[25 µM]
C[C@@H]1CN([C@H](C)CO)C(=O)c2c(c3ccccc3n2C)-c2ccccc2CO[C@H]1CN(C)Cc1cccnc1 | 9[25 µM]
COc1ccc(OCC(=O)c2c(O)c3ccccc3oc2=O)cc1 | -1
CCCCNC(=O)C1(C)CCN1C(=O)c1cc(-c2cccs2)oc1C (stereo not given) | 105*
